Experimental data from PubChem BioAssay AID504697 (The Scripps Research Institute Molecular Screening Center, 2011).
Calls of active or inactive are those of the source.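 How the source made its calls: active means EC50 at or below 10 µM; inactive means EC50 above 10 µM.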

Test: compound autofluorescence in calcium buffer – biochemical, fluorescence, no RTF in test wells, artefact control for cardiac thin filament activator project, dose response (AID 504697);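 further: emission near 535 nm under roughly 485 nm excitation as for IANBD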
Details: compound-only fluorescence in RTF assay buffer with Ca2+ (no RTF in test wells), artifact counterscreen

SMILES	EC50
CC(C)CN1CCN(Cc2cccn2-c2ccc(Cl)cn2)CC1CCO (stereo unspecified)	> 71.5 µM (inactive)
O=C(c1ccc(COc2ccccc2Br)o1)N1N=C(C(F)F)CC1(O)C(F)F (stereo unspecified)	> 71.5 µM (inactive)
COC(=O)c1ccc(S(=O)(=O)N2CCC(O)CC2)n1C	> 71.4 µM (inactive)
Cc1nnc(N/N=C/c2ccc(O)c([N+](=O)[O-])c2)[nH]c1=O	> 71.5 µM (inactive)
O=C(O)c1cc(NCc2ccc(F)cc2)ccc1N1CCOCC1	> 71.5 µM (inactive)
N#C/C(=C\c1ccc(N2CCOCC2)o1)c1nc2ccccc2[nH]1	1.37 µM (active)
COc1ccc(S(=O)(=O)N2CN(Cc3ccco3)c3nc4ccccc4nc32)cc1	> 71.5 µM (inactive)
CCN(CC)c1ccc(/C=C2\C(=O)c3ccc(C(=O)O)cc3C2=O)cc1	1.04 µM (active)
O=C(OCCN1C(=O)c2cccc3c(N4CCOCC4)ccc(c23)C1=O)c1ccc(Cl)cc1Cl	2.52 µM (active)
Cc1cc(/C=C2\SC(=S)N(Cc3ccco3)C2=O)c(C)n1-c1cccnc1	12 µM (inactive)
CC(=O)N(C)c1ccc(C(O)(C(F)(F)F)C(F)(F)F)cc1	> 71.5 µM (inactive)
Cn1nccc1NC(=O)Nc1cccc(Cl)c1Cl	> 71.4 µM (inactive)
Cn1nc(-c2ccccc2)c(C(=O)Nc2ccc(C(F)(F)F)cc2)c1Cl	> 71.5 µM (inactive)
Cc1ccc(/C=C2/SC(=O)NC2=S)o1	> 23.8 µM (inactive)
O=[N+]([O-])c1ccc(NN=Cc2cccc3ccccc23)nc1	62.7 µM (inactive)
Cc1ccc(/C=C2\Oc3c(ccc(O)c3CN3CCN(CCO)CC3)C2=O)cc1	34.2 µM (inactive)
CNc1ccccc1C(C)(C)c1cc(C)[nH]n1	> 71.5 µM (inactive)
COc1cc(C(=O)Oc2ccccc2/C=N/NC(=O)c2ccc(Cl)cc2)cc(OC)c1OC	> 71.5 µM (inactive)

SMILES	EC50
Cc1ccc(C(=O)Nc2ccc3c(c2)ncn3C)cc1	> 71.4 µM (inactive)
O=C(Nc1ccc(Cl)c(Cl)c1)Nc1ccc([N+](=O)[O-])cn1	> 71.5 µM (inactive)
C[C@@H](C(=O)N1CCNCC1)n1cc(CCCN=C(N)N)nn1	> 71.5 µM (inactive)
CCN(CC)c1ccc(/C=c2\sc3nnc(-c4ccccc4Cl)n3c2=O)cc1	0.644 µM (active)
CCOC(=O)c1cc2n(c1N)-c1ccccc1C2=O	62.6 µM (inactive)
O=C(Nc1ccc(Cl)cn1)C1COc2ccccc2O1 (stereo unspecified)	> 71.5 µM (inactive)
Cc1cc(S(=O)(=O)N2CCCC(C(=O)Nc3ccc(C(=O)O)cc3)C2)ccc1Cl (stereo unspecified)	> 71.5 µM (inactive)
CC(C)(C)C(=O)/C=c1\s/c(=C\c2ccc(-c3ccc([N+](=O)[O-])cc3)o2)c(=O)n1CC(=O)NC(N)=O	1.72 µM (active)
CCOc1cc(/C=C2\N=C(SC(C)C(N)=O)N(c3ccc(OC(F)F)cc3)C2=O)ccc1O (stereo unspecified)	23.3 µM (inactive)
CN(Cc1ccccc1)C(=O)c1[nH]cnc1C(=O)NCc1ccccc1	> 71.6 µM (inactive)
Cn1cnnc1Sc1nc2ccccc2nc1NS(=O)(=O)c1ccccc1	> 71.5 µM (inactive)
CCc1ccc(C(=O)NNC(=O)c2cccc(N3C(=O)CCC3=O)c2)cc1	> 71.5 µM (inactive)
CCn1cc(C(=O)NCCC(=O)NCCO)c(=O)c2cc3c(cc21)OCO3	> 71.4 µM (inactive)
Cc1ccccc1-n1nnnc1SCC(C)C	> 71.5 µM (inactive)
Cc1cccn2c(=O)c(/C=C3\SC(=S)N(CC(C)C)C3=O)c(NCCCOC(C)C)nc12	0.988 µM (active)
CC(C(=O)c1ccc(Br)cc1)[n+]1cccc2ccccc21 (stereo unspecified)	> 71.5 µM (inactive)
CCCNC(=O)Cn1c(=O)/c(=C\c2ccc(-c3ccc([N+](=O)[O-])cc3)o2)s/c1=C\C(=O)C(C)(C)C	0.335 µM (active)
CN1CCC2(CC1)C1CN(C)CC=C1C(C#N)=C(N)C2(C#N)C#N (stereo unspecified)	23.5 µM (inactive)
